“And” between values parts separate entries of the source, which are not always exact repeats. Equal values may be shown once. Inconclusive results are not listed. Some compounds were tested as several samples or in several runs, with calls that do not always agree. The source made the active and inactive calls. The call rests on the fitted dose curve; in most records, active means well fitted curve in the direction sought with a large enough effect in the repeat runs; inconclusive means weak or mixed curves; inactive means no such curve, though single readings can be large; an effect the other way counts as inactive or inconclusive.
Assays:
[1] = qHTS RealTime-Glo MT Cell Viability Assay in HEK293 cells - 16 hour (AID 1224872); further: nearly all actives have a fitted effect of over 50% in size; further: potency means the concentration at half of the fitted maximal effect
Outline: (§1)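 HEK293 cells were seeded at 600 cells/well together with NanoLuc luciferase and cell-permeant prosubstrate, preincubated 5 h at 37 C/5% CO2, then given compound in DMSO by pintool. Luminescence from viable-cell prosubstrate reduction was read repeatedly over 40 h.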

[2] = qHTS RealTime-Glo MT Cell Viability Assay in HepG2 cells - 8 hour (AID 1224873); further: nearly all actives have a fitted effect of over 55% in size; further: potency means the concentration at half of the fitted maximal effect
Outline: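 HepG2 cells (600/well) mixed with RealTime-Glo MT reagent, settled 5 h at 37 C/5% CO2 before compound addition. Nonlytic NanoLuc luminescence from viable-cell prosubstrate reduction read repeatedly during 40 h treatment at 37 C.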

[3] = qHTS RealTime-Glo MT Cell Viability Assay in HEK293 cells - 40 hour (AID 1224874); conditions: RealTime-Glo luminescence; max response: stronger effect = lower value; further: nearly all actives have a fitted effect of over 50% in size; further: potency means the concentration at half of the fitted maximal effect
Outline: (§2)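 600 HEK293 cells per well, dispensed already mixed with RealTime-Glo MT reagents. Compound dosing came 5 h later. The same wells were read for luminescence at 0, 8, 16, 24, 32 and 40 h of exposure at 37 C.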

[4] = A CellTox Green Cytotoxicity Assay to monitor cytotoxicity in HEK293 cells - 24 hour (AID 1224875); further: series mostly up to about 77 µM; nearly all actives have a fitted effect of over 45% in size
Outline: (§3)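 Dead-cell fluorescence measured kinetically: asymmetric cyanine dye, HEK293, 600 cells/well, 5 h settle, 23 nL cpd/DMSO, 37 C, reads 0–40 h every 8 h.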

[5] = A CellTox Green Cytotoxicity Assay to monitor cytotoxicity in HepG2 cells - 16 hour (AID 1224876); further: nearly all actives have a fitted effect of over 45% in size
Outline: (§4)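 First, HepG2 cells (600/well) mixed with reagent were plated; second, after 5 h at 37 C they received compounds via pintool; third, fluorescence was measured at 0 h through 40 h at 8 h intervals.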

[6] = qHTS RealTime-Glo MT Cell Viability Assay in HepG2 cells - 32 hour (AID 1224877); further: nearly all actives have a fitted effect of over 55% in size; further: potency means the concentration at half of the fitted maximal effect
Outline: (§5)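 HepG2 cells were seeded at 600 cells/well together with NanoLuc luciferase and a cell-permeant prosubstrate, preincubated 5 h at 37 C/5% CO2, then pin-dosed with compounds in DMSO. Nonlytic luminescence from viable cells was read at each time point.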

[7] = A CellTox Green Cytotoxicity Assay to monitor cytotoxicity in HepG2 cells - 24 hour (AID 1224878); further: nearly all actives have a fitted effect of over 45% in size
Outline: as §4

[8] = A CellTox Green Cytotoxicity Assay to monitor cytotoxicity in HepG2 cells - 40 hour (AID 1224879); further: nearly all actives have a fitted effect of over 40% in size
Outline: as §4

[9] = qHTS RealTime-Glo MT Cell Viability Assay in HEK293 cells - 0 hour (AID 1224880); further: top concentration of the series differs between compounds; nearly all actives have a fitted effect of over 45% in size
Outline: as §2

[10] = A CellTox Green Cytotoxicity Assay to monitor cytotoxicity in HEK293 cells - 32 hour (AID 1224881); further: nearly all actives have a fitted effect of over 40% in size
Outline: as §3

[11] = A CellTox Green Cytotoxicity Assay to monitor cytotoxicity in HepG2 cells - 0 hour (AID 1224882); further: nearly all actives have a fitted effect of over 35% in size
Outline: as §4

[12] = A CellTox Green Cytotoxicity Assay to monitor cytotoxicity in HepG2 cells - 32 hour (AID 1224883); further: nearly all actives have a fitted effect of over 50% in size
Outline: as §4

[13] = A CellTox Green Cytotoxicity Assay to monitor cytotoxicity in HEK293 cells - 8 hour (AID 1224884); further: nearly all actives have a fitted effect of over 35% in size
Outline: as §3

[14] = qHTS RealTime-Glo MT Cell Viability Assay in HepG2 cells - 16 hour (AID 1224885); further: nearly all actives have a fitted effect of over 50% in size; further: potency means the concentration at half of the fitted maximal effect
Outline: as §5

[15] = qHTS RealTime-Glo MT Cell Viability Assay in HEK293 cells - 24 hour (AID 1224886); further: nearly all actives have a fitted effect of over 50% in size; further: potency means the concentration at half of the fitted maximal effect
Outline: as §1

[16] = qHTS RealTime-Glo MT Cell Viability Assay in HEK293 cells - 8 hour (AID 1224887)
Outline: as §2

[17] = A CellTox Green Cytotoxicity Assay to monitor cytotoxicity in HEK293 cells - 16 hour (AID 1224888); further: nearly all actives have a fitted effect of over 35% in size
Outline: as §3

[18] = qHTS RealTime-Glo MT Cell Viability Assay in HepG2 cells - 0 hour (AID 1224889); further: nearly all actives have a fitted effect of over 50% in size; further: potency means the concentration at half of the fitted maximal effect
Outline: as §5

[19] = A CellTox Green Cytotoxicity Assay to monitor cytotoxicity in HepG2 cells - 8 hour (AID 1224890); further: nearly all actives have a fitted effect of over 45% in size
Outline: as §4

[20] = qHTS assay to identify small molecule antagonists of the estrogen receptor alpha (ER-alpha) signaling pathway using the BG1 cell line in the presence of 0.1 nM 17-beta-estradiol - cell viability counter screen (AID 1259241); further: nearly all actives have a fitted effect of over 40% in size; further: potency means the concentration at half of the fitted maximal effect
Outline: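 Viability in VM7Luc4E2 cells after 22 hr compound exposure under 0.1 nM 17beta-estradiol stimulation, by CellTiter-Fluor.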
On the % scale 0 is the no-effect control and ±100 the full control effect.

CCOc1ccc(NC(C)=O)cc1
inactive and 21.9 µM (active): Potency [15]
inactive: Potency [1] | Potency [2] | max response [3] 2.25% and 1.74% | Potency [4] | Potency [5] | Potency [6] | Potency [7] | Potency [8] | Potency [9] | Potency [10] | Potency [11] | Potency [12] | Potency [13] | Potency [14] | Potency [16] | Potency [17] | Potency [18] | Potency [19] | Potency [20]
active: Potency [3] 21.9 µM

C=CCc1ccc(O)c(OC)c1
inactive: Potency [1] | Potency [2] | max response [3] -1.8% and -13.4% and 5.2% | Potency [4] | Potency [5] | Potency [6] | Potency [7] | Potency [8] | Potency [9] | Potency [10] | Potency [11] | Potency [13] | Potency [14] | Potency [15] | Potency [16] | Potency [17] | Potency [18] | Potency [19] | Potency [20]

O=S1(=O)OC(c2ccc(O)cc2)(c2ccc(O)cc2)c2ccccc21
inactive: Potency [1] | max response [3] -23.8% | Potency [4] | Potency [5] | Potency [7] | Potency [8] | Potency [9] | Potency [10] | Potency [11] | Potency [12] | Potency [13] | Potency [15] | Potency [16] | Potency [17] | Potency [19]
49 µM (active) and inactive: Potency [2] | Potency [6] | Potency [14]
active: Potency [18] 49 µM | Potency [20] 30.6 µM and 21.7 µM and 8.41 µM

CN(C)C(=O)Nc1ccc(Cl)c(Cl)c1
inactive: Potency [1] | Potency [2] | max response [3] -20.7% | Potency [4] | Potency [5] | Potency [6] | Potency [7] | Potency [8] | Potency [9] | Potency [10] | Potency [11] | Potency [12] | Potency [13] | Potency [14] | Potency [15] | Potency [16] | Potency [17] | Potency [19] | Potency [20]

CCCC[P+](CCCC)(CCCC)CCCC
inactive: Potency [2] | Potency [4] | Potency [5] | Potency [6] | Potency [7] | Potency [8] | Potency [9] | Potency [10] | Potency [11] | Potency [13] | Potency [14] | Potency [16] | Potency [17] | Potency [18] | Potency [19] | Potency [20]
active: Potency [1] 21.8 µM | Potency [3] 21.8 µM and 17.7 µM and 4.36 µM | Potency [15] 19.4 µM and 4.36 µM

C[C@](N)(Cc1ccc(O)c(O)c1)C(=O)O
inactive: Potency [1] | Potency [2] | max response [3] -19.7% and -21.3% and 9.87% | Potency [4] | Potency [5] | Potency [6] | Potency [7] | Potency [8] | Potency [9] | Potency [10] | Potency [11] | Potency [12] | Potency [13] | Potency [14] | Potency [15] | Potency [16] | Potency [17] | Potency [19] | Potency [20]

O=C(Nc1ncc([N+](=O)[O-])s1)c1cccs1
inactive: Potency [1] | Potency [2] | max response [3] -20.9% | Potency [4] | Potency [5] | Potency [6] | Potency [7] | Potency [8] | Potency [9] | Potency [10] | Potency [11] | Potency [13] | Potency [14] | Potency [15] | Potency [16] | Potency [17] | Potency [19]

Cc1ncc([N+](=O)[O-])n1CCO
inactive: Potency [1] | Potency [2] | max response [3] 2.44% and 13.2% and 5.09% | Potency [4] | Potency [5] | Potency [6] | Potency [7] | Potency [8] | Potency [9] | Potency [10] | Potency [11] | Potency [13] | Potency [14] | Potency [15] | Potency [16] | Potency [17] | Potency [18] | Potency [19] | Potency [20]

Cc1cc(=O)oc2cc(O)ccc12
inactive: Potency [1] | Potency [2] | max response [3] -14.5% and -7.95% and -6.84% | Potency [4] | Potency [6] | Potency [7] | Potency [8] | Potency [9] | Potency [10] | Potency [11] | Potency [12] | Potency [13] | Potency [14] | Potency [15] | Potency [16] | Potency [17] | Potency [19] | Potency [20]

CCCCC1(COC(=O)CCC(=O)O)C(=O)N(c2ccccc2)N(c2ccccc2)C1=O
inactive: Potency [1] | Potency [2] | max response [3] 0.752% and 12.4% and 1.85% | Potency [4] | Potency [5] | Potency [6] | Potency [7] | Potency [8] | Potency [9] | Potency [10] | Potency [11] | Potency [13] | Potency [14] | Potency [15] | Potency [16] | Potency [17] | Potency [19] | Potency [20]

From PubChem BioAssay (Tox21)
